According to ChEMBL document CHEMBL3433997, “St. Jude Leishmania screening dataset” (2016):
Values joined by “and” are separate entries in the source; they are usually repeats but may differ in a detail not shown here. Equal entries are not always repeated.

Molecular target: Glucose transporter (Leishmania mexicana) (UniProt O61059)
Assay: ST_JUDE_LEISH: Cytotoxicity at 2uM final concentration against transgenic Leishmania Mexicana promastigotes LmGT2 that are glucose transport deficient and complemented with the L. Mexicana glucose transporter 2. Activity is measured by DNA content using SYBR green in vitro
Type: functional

Going from `Cc1cccc(-n2c(Nc3ccc(C)c(Cl)c3)nc3ccc(S(=O)(=O)NC(C)C(C)C)cc32)c1` (stereo not given) to `Cc1cc(Cc2ccc(S(=O)(=O)c3cc4c(cc3O)CCN(C)CC4)cc2)ccc1Cl`, the inhibition rises from -0.08% to 0.31%.

Going from `Cc1cccc2nc(-c3cccc(-c4cccc(NC(=O)Cc5c[nH]cn5)c4)c3)[nH]c12` to `Cc1cccc2nc(-c3ccc(-c4ccc(NC(=O)CN5CCN(C)CC5)cc4)cc3)[nH]c12`, the inhibition rises from 2.94% to 4.7%.

First: CN1CCN(c2cc3c(cc2Br)CCN3C(=O)Nc2ccc(-c3cnc4ccccc4c3)cc2)CC1
Second: CN1CCCC(COc2cc3c(cc2Br)CCN3C(=O)Nc2ccc(-c3ccncc3)c(Cl)c2)C1 (stereo not given)
The inhibition of the first is higher: 109% for the first, 3.35% for the second.

Going from `O=C(Nc1ccc(C(=O)Oc2ccc3ccccc3c2)cc1)N[C@@H](Cc1ccc(O)cc1)C(=O)NC1CCN(Cc2ccc(O)cc2)C1` (stereo not given in full) to `O=C(Nc1ccccc1)N(Cc1ccc(-c2ccc(CNCc3ccc4c(c3)OCO4)cc2)cc1)C1CCN(Cc2ccccc2)CC1`, the inhibition falls from -2.23% to -6.42%.

First: CN1CCN(CCCCCCNc2c3ccccc3nc3ccccc23)CC1
Second: CCCCCCN1CCN(Cc2cccc(NC(=O)c3ccc(Cl)c(Cl)c3)c2)CC1
The inhibition of the first is higher: 10.9% for the first, 4.85% for the second.

Going from `CCCCCC(C)C(C)c1cc(O)c2c(c1)OC(C)(C)C=C2c1cc[n+]([O-])cc1` (stereo not given) to `Cc1ccc(O)cc1Nc1ccnc2ccc(C(C)(C)C)cc12`, the inhibition falls from 9.99% to -2.07%.

Compared with `N=C(N)c1ccc(C=Cc2ccc(C(=N)N)cc2O)cc1`, `Nc1cccc(C=CC(=O)N=c2cc[nH]c3ccccc23)c1` is lower in inhibition: -0.9% for the first, -2.1% for the second.

First: COc1cc(NC(=O)c2sc(-c3ccc(Cl)cc3)cc2NC(=O)c2cccc(N(C)C)c2)ccc1OCCN1CCCC1
Second: COc1cc(OC)cc(C(=O)Nc2nc(-c3ccc(NC(=O)c4ccccc4)cc3)cs2)c1
The inhibition of the first is lower: 0.53% for the first, 5.46% for the second.

Going from `COc1cc(NC(=O)N2CCc3cc(OC)c(OCCN4CCCCC4)cc32)cc(C(F)(F)F)c1` to `O=C(NCCCCN1CCC(c2ccc3c(c2OCCN2CCCC2)CCCC3)CC1)c1ccc(-c2ccc(C(F)(F)F)cc2)cc1`, the inhibition falls from 9.77% to 4%.

Compared with `Cc1ccccc1C1CCN(C2CCC(NC(=O)/C=C/c3c(F)ccc(F)c3F)CC2)CC1` (stereo not given), `Cn1nc(-c2ccccc2F)c2cc(C(=O)NC3CCN(Cc4ccccc4)CC3)sc21` is lower in inhibition: 2.13% for the first, -1.7% for the second.

Compared with `CCN(C)C(=O)n1ncc2c3c(N)nc(N)nc3ccc21`, `Nc1nc(N)c2c(Oc3cccc4ccccc34)cccc2n1` is higher in inhibition: 2.18% for the first, 3.17% for the second.

Compared with `Cc1[nH]c(C)c(-c2ccc(CCc3ccc(N)cc3)cc2)c(=O)c1Cl`, `O=S(=O)(NCCN1CCCC1)c1ccc(-c2ccc(CNCc3ccc(F)cc3)cc2)cc1F` is higher in inhibition: 1.77% for the first, 3.28% for the second.

Going from `O=C(/C=C/c1ccc(Cl)c(Cl)c1)NCCCCCN1CCC(NC(=O)c2ccc([N+](=O)[O-])cc2)CC1` to `O=C(/C=C/c1ccc(Cl)c(Cl)c1)NCCCCCN1CCCC(CNS(=O)(=O)c2ccc(F)cc2)C1` (stereo not given), the inhibition falls from 9.31% to 1.39%.

Compared with `COc1cc2ccccc2c(OC)c1CCNCCCCNCCc1c(OC)cc2ccccc2c1OC`, `O=S(=O)(NCCN1CCCC1)c1cccc(-c2cccc(CNCc3ccccc3)c2)c1` is lower in inhibition: 14.6% for the first, 11.7% for the second.

Compared with `O=C(/C=C/c1ccc(Cl)c(Cl)c1)NCCCCCCN1CCN(C(=O)Nc2cccc(Cl)c2)CC1`, `CC(=O)Nc1ccc(CN2CCC(CNC(=O)c3cc(-c4cccc(C(F)(F)F)c4)cs3)C2)cc1` (stereo not given) is lower in inhibition: 3.02% for the first, -5.57% for the second.

First: NC1CCN(CCNCc2cccc(-c3ccc(-c4nc5cc(F)ccc5[nH]4)cc3)c2)C1 (stereo not given)
Second: CC(=O)Nc1cccc(C(=O)Nc2cccc(-c3csc(-c4nc5ccccc5[nH]4)c3)c2)c1
The inhibition of the first is higher: 6.13% for the first, 3.14% for the second.

Compared with `CC1(C)N=C(N)N=C(N)C1c1ccc(Cl)cc1` (stereo not given), `COc1ccc(Cc2c(Cl)nc3nc(N)nc(N)c3c2C)cc1` is higher in inhibition: 3.51% for the first, 8.71% for the second.

First: CCN(CC)CCCN(C(=O)Nc1c(Cl)cncc1Cl)c1nc(-c2ccc(F)cc2)cs1
Second: CCN1CCC(N(Cc2ccc(-c3ccc(C(F)(F)F)cc3)o2)C(=O)Cn2c(CCc3cccc(F)c3F)nc(=O)c3ccccc32)CC1
The inhibition of the first is lower: 3.83% for the first, 11.7% for the second.

Compared with `CC1CCCCN1S(=O)(=O)c1ccc(NC(=O)c2cc(-c3ccccc3O)n[nH]2)cc1` (stereo not given), `N=C(N)CCN(Cc1ccccc1)c1ccc(Cl)cc1` is lower in inhibition: -1.06% for the first, -1.35% for the second.

`CC1(C)N=C(N)N=C(N)N1OCc1cc(Cl)c(CON2C(N)=NC(N)=NC2(C)C)cc1Cl` showed an inhibition of -2.89%.

With `O=C(/C=C/c1ccc(Cl)c(Cl)c1)NCCCCCN1CCC(c2c[nH]c3ccccc23)C(O)C1` (stereo not given) the inhibition was 2.14% and 3.3%.
